Reference: PubChem BioAssay (EPA / NIEHS)
Where “and” joins values, the source holds several entries; their conditions need not be identical. Equal values may be shown once. Where a structure was tested more than once in an assay, its records may differ in their call. Calls of active or inactive are those of the source. Rule for the calls: active = hit-call score of the fitted dose curve at least 0.9, where 1 is the maximum; inactive = score below 0.9.

Key:
[1] = read-out: Intercellular Adhesion Molecule 1 (ICAM1), ICAM1 (gene 3383); experiment: BSK_BF4T_ICAM1: BioMAP Diversity Plus: BF4T Assay for Intercellular Adhesion Molecule 1 (ICAM1) Biomarker Activity (AID 2284260); conditions: primary human bronchial epithelial cells with fibroblasts
Method in brief: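 ICAM-1 levels measured by ELISA after 24 h chemical treatment of bronchial epithelial cell/dermal fibroblast co-cultures, read against DMSO baseline. Overt cytotoxicity checked in parallel cultures by sulforhodamine B staining.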

[2] = read-out: Interleukin-8 (IL8), CXCL8 (gene 3576); experiment: BSK_MyoF_IL8: BioMAP Diversity Plus: MyoF Assay for Interleukin-8 (IL8) Biomarker Activity (AID 2284261); conditions: primary human lung fibroblasts
Method in brief: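 Lung fibroblasts (human primary) → chemical exposure → 24 h → IL-8 measured by ELISA. Signal increase scored versus DMSO control.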

[3] = read-out: CD90, THY1 (gene 7070); experiment: BSK_BF4T_CD90: BioMAP Diversity Plus: BF4T Assay for CD90 Biomarker Activity (AID 2284262); conditions: primary human bronchial epithelial cells with fibroblasts
Method in brief: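 CD90 levels by ELISA after 24 h treatment of human bronchial epithelial cell/dermal fibroblast cultures, analysed versus DMSO. Overt cytotoxicity checked in parallel cultures by sulforhodamine B staining.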

[4] = read-out: Interleukin-8 (IL8), CXCL8 (gene 3576); experiment: BSK_BF4T_IL8: BioMAP Diversity Plus: BF4T Assay for Interleukin-8 (IL8) Biomarker Activity (AID 2284263); conditions: primary human bronchial epithelial cells with fibroblasts
Method in brief: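 Human bronchial epithelial cells with dermal fibroblasts co-culture; IL-8 measured by ELISA 24 hours after dosing, fitted vs DMSO. Cytotoxicity tracked in parallel cultures by SRB total-protein staining.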

[5] = read-out: Interleukin-1 alpha (IL1a), IL1A (gene 3552); experiment: BSK_BF4T_IL1a: BioMAP Diversity Plus: BF4T Assay for Interleukin-1 alpha (IL1a) Biomarker Activity (AID 2284264); conditions: primary human bronchial epithelial cells with fibroblasts
Method in brief: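 ELISA read-out of IL-1α from bronchial epithelial cell/dermal fibroblast co-cultures 24 h after compound addition. Increases scored against DMSO negative control. Cytotoxicity monitored by sulforhodamine B staining of parallel cultures.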

[6] = read-out: Decorin, DCN (gene 1634); experiment: BSK_MyoF_Decorin: BioMAP Diversity Plus: MyoF Assay for Decorin Biomarker Activity (AID 2284265); conditions: primary human lung fibroblasts
Method in brief: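 ELISA readout of decorin, 24 h post-dosing; primary human lung fibroblast (MyoF) culture; gain-of-signal fit vs DMSO baseline.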

[7] = read-out: KRT18 (gene 3875); experiment: BSK_BF4T_Keratin818: BioMAP Diversity Plus: BF4T Assay for Keratin 818 Biomarker Activity (AID 2284266); conditions: primary human bronchial epithelial cells with fibroblasts
Method in brief: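 Keratin 8/18 levels quantified by ELISA after 24 h chemical treatment of bronchial epithelial cell/dermal fibroblast co-cultures, fitted in positive direction relative to DMSO. Parallel SRB staining tracks overt cytotoxicity.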

[8] = BSK_MyoF_SRB: Viability Assessment in the BioMAP Diversity Plus: MyoF Assay (AID 2284267); conditions: primary human lung fibroblasts;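 note: total protein by SRB absorbance in parallel cultures as cytotoxicity measure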
Method in brief: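 Cytotoxicity read-out: after 10% TCA fixation, parallel human lung fibroblast cultures were stained with 0.1% SRB at 24 h post-dosing and read at 560 nm; DMSO served as baseline.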

[9] = read-out: Matrix Metallopeptidase 1 (MMP1), MMP1 (gene 4312); experiment: BSK_MyoF_MMP1: BioMAP Diversity Plus: MyoF Assay for Matrix Metallopeptidase 1 (MMP1) Biomarker Activity (AID 2284268); conditions: primary human lung fibroblasts
Method in brief: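 Cells: human lung fibroblasts. Exposure: 24 h chemical dosing. Detection: ELISA for MMP1. Analysis: upward fitting against DMSO negative control.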

[10] = read-out: TIMP metallopeptidase inhibitor 1 (TIMP1), TIMP1 (gene 7076); experiment: BSK_MyoF_TIMP1: BioMAP Diversity Plus: MyoF Assay for TIMP metallopeptidase inhibitor 1 (TIMP1) Biomarker Activity (AID 2284269); conditions: primary human lung fibroblasts
Method in brief: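 ELISA read-out of TIMP-1 from primary human lung fibroblast cultures 24 h after compound dosing; gain of signal relative to DMSO vehicle baseline defines activity.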

[11] = read-out: Matrix Metallopeptidase 1 (MMP1), MMP1 (gene 4312); experiment: BSK_BF4T_MMP1: BioMAP Diversity Plus: BF4T Assay for Matrix Metallopeptidase 1 (MMP1) Biomarker Activity (AID 2284270); conditions: primary human bronchial epithelial cells with fibroblasts
Method in brief: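 MMP-1 quantified by ELISA in primary human bronchial epithelial/dermal fibroblast co-cultures, 24 hours post-dosing, with DMSO as baseline; parallel sulforhodamine B staining (560 nm) tracks overt cytotoxicity.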

[12] = read-out: Matrix Metallopeptidase 3 (MMP3), MMP3 (gene 4314); experiment: BSK_BF4T_MMP3: BioMAP Diversity Plus: BF4T Assay for Matrix Metallopeptidase 3 (MMP3) Biomarker Activity (AID 2284271); conditions: primary human bronchial epithelial cells with fibroblasts
Method in brief: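 MMP-3 level read by ELISA after 24 h chemical exposure of bronchial epithelial cell/dermal fibroblast co-cultures, fitted upward relative to DMSO. Parallel cultures stained with 0.1% SRB after TCA fixation gauge overt cytotoxicity.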

[13] = read-out: Tissue plasminogen activator (tPA), PLAT (gene 5327); experiment: BSK_BF4T_tPA: BioMAP Diversity Plus: BF4T Assay for Tissue plasminogen activator (tPA) Biomarker Activity (AID 2284272); conditions: primary human bronchial epithelial cells with fibroblasts
Method in brief: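 tPA level quantified by ELISA at 24 h post-treatment in bronchial epithelial/dermal fibroblast co-cultures, gain of signal scored against DMSO baseline. Parallel cultures stained with 0.1% SRB (560 nm) to flag overt cytotoxicity.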

[14] = read-out: Plasminogen Activator Inhibitor-1 (PAI1), SERPINE1 (gene 5054); experiment: BSK_BF4T_PAI1: BioMAP Diversity Plus: BF4T Assay for Plasminogen Activator Inhibitor-1 (PAI1) Biomarker Activity (AID 2284273); conditions: primary human bronchial epithelial cells with fibroblasts
Method in brief: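 PAI-1 levels quantified by ELISA 24 h post-dosing in bronchial epithelial cell plus dermal fibroblast cultures. Signal gain referenced to DMSO baseline. Sulforhodamine B total-protein staining of parallel wells checked cytotoxicity.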

[15] = BSK_BF4T_SRB: Viability Assessment in the BioMAP Diversity Plus: BF4T Assay (AID 2284274); conditions: primary human bronchial epithelial cells with fibroblasts
Method in brief: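 Cytotoxicity measured as total protein: cells fixed with 10% TCA, stained with 0.1% SRB, read at 560 nm. Bronchial epithelial/dermal fibroblast co-culture, 24 h after dosing, with positive-direction fitting relative to DMSO.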

[16] = read-out: urokinase Plasminogen Activator (uPA), PLAU (gene 5328); experiment: BSK_BF4T_uPA: BioMAP Diversity Plus: BF4T Assay for urokinase Plasminogen Activator (uPA) Biomarker Activity (AID 2284275); conditions: primary human bronchial epithelial cells with fibroblasts
Method in brief: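 uPA levels measured by ELISA at 24 hours in BF4T cultures (bronchial epithelial cells plus dermal fibroblasts) and compared with DMSO; cytotoxicity tracked in parallel cultures by sulforhodamine B staining.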

[17] = read-out: Matrix Metallopeptidase 9 (MMP9), MMP9 (gene 4318); experiment: BSK_BF4T_MMP9: BioMAP Diversity Plus: BF4T Assay for Matrix Metallopeptidase 9 (MMP9) Biomarker Activity (AID 2284276); conditions: primary human bronchial epithelial cells with fibroblasts
Method in brief: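 MMP-9 levels were measured by ELISA after 24 h exposure of bronchial epithelial cell/dermal fibroblast co-cultures, with DMSO as baseline. Parallel cultures were stained with 0.1% SRB after TCA fixation, read at 560 nm, to flag overt cytotoxicity.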

[18] = read-out: Interleukin-8 (IL8), CXCL8 (gene 3576); experiment: BSK_IMphg_IL8: BioMAP Diversity Plus: IMphg Assay for Interleukin-8 (IL8) Biomarker Activity (AID 2284277); conditions: primary human endothelial cells with macrophages
Method in brief: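 IL-8 levels were measured by ELISA 24 h after dosing in primary human venular endothelial cell–macrophage cultures, referenced to DMSO; parallel SRB staining monitored overt cytotoxicity.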

[19] = read-out: Intercellular Adhesion Molecule 1 (ICAM1), ICAM1 (gene 3383); experiment: BSK_BE3C_ICAM1: BioMAP Diversity Plus: BE3C Assay for Intercellular Adhesion Molecule 1 (ICAM1) Biomarker Activity (AID 2284278); conditions: primary human bronchial epithelial cells
Method in brief: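 ICAM-1 quantified by ELISA and fitted against DMSO baseline, 24 h post-dosing in BE3C cultures of primary human lung bronchial epithelial cells. Cytotoxicity checked in parallel cultures by total protein SRB staining.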

[20] = read-out: Interferon-inducible T-cell alpha chemoattractant (ITAC), CXCL11 (gene 6373); experiment: BSK_BE3C_ITAC: BioMAP Diversity Plus: BE3C Assay for Interferon-inducible T-cell alpha chemoattractant (ITAC) Biomarker Activity (AID 2284279); conditions: primary human bronchial epithelial cells
Method in brief: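 ELISA read-out of I-TAC after 24 h chemical dosing of human lung primary bronchial epithelial cells; gain-of-signal fit vs DMSO baseline. Parallel SRB total-protein staining (0.1% SRB, 10% TCA fixation, 560 nm) assessed cytotoxicity.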

Measured: AC50

O=S(=O)(O)C(F)(F)C(F)(F)C(F)(F)C(F)(F)F
inactive: [1] | [2] | [3] | [4] | [5] | [6] | [7] | [8] | [9] | [10] | [11] | [12] | [13] | [14] | [15] | [16] | [17] | [19] | [20]
active: [18] 30 µM and 33.4 µM

O=C(O)C(F)(F)C(F)(F)C(F)(F)C(F)(F)C(F)(F)F
inactive: [1] | [2] | [3] | [4] | [5] | [6] | [7] | [8] | [9] | [10] | [11] | [12] | [13] | [14] | [15] | [16] | [17] | [18] | [19] | [20]

Sc1ccccc1
inactive: [2] | [6] | [8] | [9] | [10]

O=C(O)C(F)(F)C(F)(F)C(F)(F)C(F)(F)C(F)(F)C(F)(F)C(F)(F)C(F)(F)F
active: [1] 22.2 µM and 38.1 µM | [4] 48 µM and 48.7 µM | [5] 48.7 µM and 52.5 µM | [7] 51.6 µM and 55.1 µM | [11] 48.4 µM and 51.1 µM | [12] 47.4 µM and 55.2 µM | [13] 35.6 µM and 27.7 µM | [14] 47.5 µM and 46.2 µM | [15] 43.3 µM and 44 µM | [16] 50.3 µM and 54.7 µM | [17] 44.2 µM and 45.2 µM | [18] 15.8 µM and 5.94 µM | [19] 56.4 µM and 54.7 µM | [20] 49.1 µM and 56 µM
inactive: [2] | [3] | [6] | [8] | [9] | [10]

O=S(=O)(O)C(F)(F)C(F)(F)C(F)(F)C(F)(F)C(F)(F)C(F)(F)F
active: [18] 22.9 µM
inactive: [1] | [2] | [3] | [4] | [5] | [6] | [7] | [8] | [9] | [10] | [11] | [12] | [13] | [14] | [15] | [16] | [17] | [18] | [19] | [20]

O=C(O)C(F)(F)C(F)(F)C(F)(F)C(F)(F)C(F)(F)C(F)(F)C(F)(F)C(F)(F)C(F)(F)F
active: [1] 11.6 µM and 14.5 µM | [2] 54.6 µM | [3] 19 µM and 19.4 µM | [5] 14.3 µM and 48 µM | [6] 23.6 µM and 22.3 µM | [7] 15 µM | [8] 50 µM and 38.9 µM | [9] 45 µM | [10] 50.6 µM and 37.4 µM | [11] 14.1 µM and 11 µM | [12] 18.5 µM and 21.3 µM | [13] 34.6 µM and 17.3 µM | [14] 22.9 µM and 24.8 µM | [15] 17.7 µM and 19.3 µM | [16] 14.6 µM and 18 µM | [17] 20 µM and 20.5 µM | [19] 16.9 µM and 14.6 µM | [20] 12.8 µM and 13.7 µM
inactive: [2] | [4] | [7] | [9] | [18]

NS(=O)(=O)C(F)(F)C(F)(F)C(F)(F)C(F)(F)C(F)(F)C(F)(F)C(F)(F)C(F)(F)F
inactive: [6] | [9] | [11]
active: [1] 47.2 µM and 36 µM | [2] 53 µM and 50.7 µM | [3] 30 µM and 21.8 µM | [4] 49.2 µM and 48.2 µM | [5] 44.9 µM and 24.2 µM | [6] 52.9 µM | [7] 44.7 µM and 31.5 µM | [8] 43.1 µM and 42.8 µM | [10] 35.1 µM and 21.5 µM | [12] 52.2 µM and 49.7 µM | [13] 51.4 µM and 55 µM | [14] 44 µM and 45.9 µM | [15] 45 µM and 47.5 µM | [16] 48.2 µM and 44.3 µM | [17] 23.3 µM and 34 µM | [18] 52.1 µM and 14.9 µM | [19] 55 µM and 53 µM | [20] 43.2 µM and 36.9 µM

COc1ccc(O)c(C(C)(C)C)c1
inactive: [19] | [20]

Oc1c(Cl)c(Cl)c(Cl)c(Cl)c1Cl
active: [2] 0.595 µM | [6] 10.2 µM | [8] 6.05 µM | [9] 11.5 µM | [10] 9.53 µM
